# NS1 inh = qHTS Assay for Inhibitors of Influenza NS1 Protein Function; Potency, µM (doses to about 46.1 µM); 270,000 compounds, 0.4% hits; AID 2326, 2010; calls by dose curve; also: actives are rising curves; nearly all actives have a fitted effect of over 50% in size
#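 S. cerevisiae expressing influenza A NS1, grown in glucose, washed, then diluted 1:100 into pH 6.0 -URA galactose medium with 23 nl compound. Growth recovery read as OD600; NS1-free strain serves as control.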
# Pf growth 96h = Primary qHTS for delayed death inhibitors of the malarial parasite plastid, 96 hour incubation | P. falciparum luciferase reporter growth, 96 h | Potency, µM (highest dose often 28.7 µM), hits mostly inhibitors | 320,000 compounds, 6.9% hits | AID 504834, 2011
#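 Delayed-death screen, second-generation endpoint: infected erythrocytes, 2% hematocrit, 0.05% parasitemia final; 96 hours at 37 C, 5% CO2; luciferase detection reagent; luminescence decrease equals reduced growth.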
# SARS PLP yeast = qHTS of Yeast-based Assay for SARS-CoV PLP; S. cerevisiae expressing SARS-CoV PLpro, growth rescue; Potency, µM (highest dose often 32.9 µM), actives largely listed as activators; 330,000 compounds, 0.19% hits; calls by dose curve; also: nearly all actives have a fitted effect of over 55% in size
# Pf growth 48h = Primary qHTS for delayed death inhibitors of the malarial parasite plastid, 48 hour incubation | P. falciparum luciferase growth in erythrocytes, 48 h | Potency, µM (doses to about 28.7 µM), hits mostly inhibitors | 310,000 compounds, 5.9% hits
#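 Firefly luciferase activity from engineered P. falciparum reports growth; inhibitors lower the luminescent signal. Cultures contained 2% hematocrit erythrocytes at 0.1% final parasitemia.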
# Numbers stand for hits; 0 = inactive; ? = inconclusive; - = not tested or not shown; [ ] = another dose, or the depositor's remark. Shown are actives, neighbours in structure and some others; about 10% of the full set was active somewhere. Unless noted, calls follow the shape of the dose curve; as a rule, active = well fitted inhibition curve with a large enough effect; inconclusive = small, poorly fitted or top-dose-only effect, or another doubt; inactive = no such curve, though single readings can be large or run the other way.
SMILES,NS1 inh,Pf growth 96h,SARS PLP yeast,Pf growth 48h
CCc1ccc(C(=O)N2CCN(c3ccc(NC(=O)c4cccnc4)cc3)CC2)cc1,0,0,0,0
O=S(=O)(c1ccc(OC(F)(F)F)cc1)N1CCC(O)(c2cccc(C(F)(F)F)c2)CC1,0,0,0,?
CCOC(=O)C(=CNc1cc(C(F)(F)F)ccc1N1CCOCC1)C(=O)OCC,0,?,0,4.1µM
CCCOc1ccc(C(=O)CCC(=O)NNC(=O)c2cccs2)cc1,-,0,0,0
CC(=NNC(=O)CCC(=O)Nc1ccccc1Cl)c1ccco1,-,-,0,-
Cc1ccc(C)c(S(=O)(=O)N2CCN(C(C(=O)Nc3ccc(F)cc3)c3ccccc3)CC2)c1 (stereo not drawn),0,0,0,13µM
O=C(NCC(=O)N1CCN(C(c2ccccc2)c2ccccc2)CC1)c1ccccc1F,?,0,0,0
Cc1ccc(C)c(S(=O)(=O)N2CCN(C(=O)CSc3ccccc3F)CC2)c1,0,15µM,0,?
COc1cc(/C=N/NC(=O)C(=O)NCC2CCCO2)ccc1O (stereo not drawn),0,0,0,0
COc1ccc(OC)c(/C=C2\SC(=S)N(Cc3cccnc3)C2=O)c1,0,9.28µM,0,0
O=C(NNc1nc(-c2ccc(F)cc2)cs1)c1ccccc1,0,8.3µM,0,5.2µM
O=C1c2ccccc2C(=O)N1CCCCN1CCN(CCCCN2C(=O)c3ccccc3C2=O)CC1,0,-,-,-
CCCCc1ccc(NC(=O)CN2C(=O)C3CCCCC3C2=O)cc1 (stereo not drawn),-,0,0,0
Cc1ccc(CN(C(=O)c2csnn2)C(C(=O)NC2CCCC2)c2ccc(C)o2)cc1 (stereo not drawn),0,0,0,15µM
Cc1ccc(-c2csc(NC(=O)C[n+]3cc(-c4ccc(C)cc4)n4c3CCC4)n2)cc1,0,0,0,?
O=c1cc(CN2CCN(C/C=C/c3ccccc3)CC2)c2cc(O)ccc2o1,0,2.94µM,0,3.29µM
Cc1sc2nc(SCC(=O)N3CCOCC3)[nH]c(=O)c2c1-c1ccccc1,0,?,0,0
O=C1c2ccccc2NC(c2cccc([N+](=O)[O-])c2)N1O (stereo not drawn),0,8.3µM,0,?
O=C(Nc1cc(S(=O)(=O)N2CCCCC2)ccc1N1CCCCC1)c1ccncc1,0,8.3µM,0,9.3µM
CCCS(=O)(=O)n1nc(-c2ccc(OC)cc2)cc1N,0,10.4µM,0,-
CCC(C)NCC(O)(c1ccc(Cl)cc1)c1ccc(Cl)cc1 (stereo not drawn),-,2.9µM,0,?
CC(C)(c1ccccc1)c1ccc(OCCCNCCO)cc1,0,2.1µM,0,-
COc1ccc(C2=NNC(c3cc(Cl)cc4c3OCOC4)C2)c(O)c1 (stereo not drawn),0,0,0,8.3µM
COc1ccc(CNC(=O)[C@H](C)N2C(=O)N3CCc4c([nH]c5ccccc45)[C@@]3(C)C2=O)cc1OC,0,8.3µM,0,?
COc1ccc(CCNC(=O)c2ccc(OCc3c(C)noc3C)cc2)cc1OC,-,?,0,9.28µM
SMILES,NS1 inh,Pf growth 96h,SARS PLP yeast,Pf growth 48h
O=C(COC(=O)c1ccc(Br)o1)NCc1ccccc1Cl,-,-,0,-
O=C1C2=C(Nc3ccccc3SC2c2ccco2)c2ccccc21 (stereo not drawn),0,0,0,0.33µM
CC1(C(=O)Nc2ccccc2)Cc2ccccc2C(=O)O1 (stereo not drawn),0,9.28µM,0,0
O=C(Nc1nc(-c2ccccc2)cs1)c1ccccc1F,0,13µM,0,0
CC(=O)Nc1ccc(N(C)C)cc1[N+](=O)[O-],0,0,0,2.6µM
COc1ccc(N2CCN(C(=O)CCc3nnc4ccc(N5CCC(C)CC5)nn34)CC2)cc1,0,0,0,0
Cc1ccc(-c2cc(C(F)(F)F)nn2-c2ccc(S(N)(=O)=O)cc2)cc1,0,5.9µM,0,15µM
Oc1c(Cl)cc(Cl)cc1/C=N/Nc1ncc(Br)cn1,-,15µM,0,0.093µM
O=C(NCCc1c[nH]c2ccccc12)C(=O)NCC1OCCCN1S(=O)(=O)c1ccccc1 (stereo not drawn),0,?,0,9.3µM
COc1ccc(O)c(/C=C2/SC(=S)N(Cc3ccccc3)C2=O)c1,?,0,0,?
CCOC(=O)C1=C(COC(=O)c2ccc(Br)o2)NC(=O)NC1C (stereo not drawn),0,0,0,0
O=C(Nc1cc(S(=O)(=O)N2CCCCC2)ccc1N1CCCCC1)C1CC1,0,?,0,10µM
Cc1nnc(SCc2ccc(F)cc2)n1NC/C=C/c1ccccc1,0,5.9µM,0,0
COc1ccc(C(CNC(=O)c2oc3cc(C)c(Cl)cc3c2C)N2CCCCC2)cc1 (stereo not drawn),0,0,0,5.22µM
Cc1ccc(C(C[N+](=O)[O-])Sc2ccc(N)cc2)cc1 (stereo not drawn),0,12µM,0,?
O=c1c2cnn(-c3ccc(F)cc3)c2ncn1Cc1cccnc1,0,0,0,0
COc1ccc(-c2cc(C(F)(F)F)nc(N3CCN(C)CC3)n2)cc1,0,0,0,13µM
COc1ccc([C@@H]2[C@@H]3C(=O)N(C(C)(C)C)C(=O)[C@@H]3[C@]3(Cc4ccccc4)C(=O)N(c4ccc(OC)cc4)C(=O)N23)cc1,-,?,0,?
COc1ccc(C23CC4CC(CC(C4)C2)C3)cc1C(=O)NCCN(C)C,0,12µM,0,?
COc1ccc(C(CNC(=O)C(C)(C)Oc2ccc(Cl)cc2)N2CCCC2)cc1 (stereo not drawn),-,?,0,?
CCCCCn1c(CCC(=O)Oc2ccccc2OC)nc2c1c(=O)[nH]c(=O)n2CCCC,0,13.1µM,0,-
CCC(C)(C)NC(=O)C(c1cccnc1)N(C(=O)c1csnn1)c1ccc(C)cc1 (stereo not drawn),0,0,0,?
Cc1c2cnccc2c(C)c2c1c1ccccc1n2CCOC(=O)c1ccccc1,0,-,-,-
O=C(NN(C(=O)C1CC1)c1nc2ccccc2s1)C1CC1,?,4.1µM,0,0
CS(=O)(=O)c1ccc([C@H](O)[C@H](CF)NC(=O)C(Cl)Cl)cc1,-,2µM,-,?
SMILES,NS1 inh,Pf growth 96h,SARS PLP yeast,Pf growth 48h
O=C(Nc1ccc(F)cc1)C(c1ccccc1)N1CCN(CC(=O)N2CCCC2)CC1 (stereo not drawn),-,?,0,?
CC(C)(C)c1csc(NNC(=O)c2ccc(Br)cc2)n1,-,?,0,2.9µM
COc1ccc(C(=O)Nc2ccccc2C(=O)NC(Cc2ccc(O)cc2)C(=O)NNC(=O)c2ccc(C)cc2)cc1 (stereo not drawn),0,?,0,?
CS(=O)(=O)N(CC(=O)N1CCc2ccccc2C1)c1ccc(Cl)cc1F,0,0,0,0[0.00184 µM]
COc1ccc(-c2csc(NC(=O)c3ccccc3F)n2)cc1,0,?,0,0
O=C(N/N=C/c1ccc(O)cc1O)c1ccncc1,0,12µM,0,?
COc1ccc(C(=O)Nc2ccccc2C(=O)NC(Cc2ccc(O)cc2)C(=O)NNC(=O)c2ccncc2)cc1 (stereo not drawn),-,0,0,11.7µM
Cc1cc(-c2nc(-c3ccncc3)no2)ccc1[N+](=O)[O-],0,0,0,-
COc1ccccc1N1CCN(Cc2cnc3ccc(Cl)cn23)CC1,0,?,0,0
COc1ccc(CCNC(=O)c2cccc(NC(=O)CC3SC(N4CCCCC4)=NC3=O)c2)cc1OC (stereo not drawn),0,?,?,12µM
O=C1c2ccccc2C(=O)N1CC(=O)N1c2ccccc2Sc2ccc(C(F)(F)F)cc21,0,0,0,0
Cc1cc(C)n(-c2nnc(NC34CC5CC(CC(C5)C3)C4)nn2)n1,0,2.9µM,0,3.3µM

# Screening data deposited in PubChem by National Center for Advancing Translational Sciences (NCATS).
